The text below walks through data of PubChem BioAssay (Tox21).

Assay [1] in a line: qHTS assay to identify small molecule antagonists of the estrogen related receptor (ERR) signaling pathway - cell viability counter screen (AID 1224818). Further: series mostly up to about 46 µM. In a few lines: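 Here, ERR cells are plated at 2,000 cells per well, allowed 6 h to attach, and treated with compounds in DMSO for 17.5 h at 37 C. CellTiter-Fluor is then added and fluorescence read after 30 min.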
A general note: Quantitative high-throughput screening tests each substance at several concentrations.

Assay [2] is described as follows: qHTS assay to identify small molecule antagonists of the estrogen related receptor (ERR) signaling pathway (AID 1224819; further: nearly all actives have a fitted effect of over 50% in size; further: potency means the concentration at half of the fitted maximal effect). Put shortly: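 LOPAC library screened for antagonism as reduced One-Glo luminescence in ERR reporter cells (2,000/well). Compounds were added after 6 h pre-incubation and left 18 h at 37C; reading followed a 30 min room-temperature reagent step.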

A short description of assay [3]: qHTS assay to identify small molecule agonists of the estrogen related receptor (ERR) signaling pathway (AID 1224820). Further: potency means the concentration at half of the fitted maximal effect. In a few lines: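 ERR reporter cells (NTP line) plated 2,000/well, incubated 6 h at 37 C/5% CO2, then pinned with compounds in DMSO and held 18 h at 37 C. One-Glo added; luminescence read after 30 min at room temperature.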
Assay [4] relates to estrogen-related receptor alpha (ERRalpha) with PGC-1alpha coactivator, human. The assay can be described thus: qHTS assay to identify small molecule antagonists of the estrogen related receptor signaling pathway with the pleiotropic PPARgamma coactivator (PGC) (AID 1224821; calls by dose curve; further: nearly all actives have a fitted effect of over 50% in size; further: potency means the concentration at half of the fitted maximal effect). In a few lines: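 Cells engineered for PGC/ERR signalling (line from NTP) were plated 6 h at 37 C/5% CO2, then exposed to DMSO-dissolved compound for 18 h at 37 C. Luciferase activity was read by One-Glo luminescence after 30 min at room temperature.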

A short description of assay [5]: qHTS assay to identify small molecule antagonists of the estrogen related receptor signaling pathway with the pleiotropic PPARgamma coactivator (PGC) cell viability counter screen (AID 1224822; further: potency means the concentration at half of the fitted maximal effect). Put shortly: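 qHTS format, DMSO compound stocks pin-transferred onto PGC/ERR cells 6 h after plating; 17.5 h exposure at 37 C, then CellTiter-Fluor fluorescence.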
A short description of assay [6]: qHTS assay to identify small molecule agonists of the estrogen related receptor signaling pathway with the pleiotropic PPARgamma coactivator (PGC) (AID 1224823). In a few lines:
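PGC/ERR reporter cells were seeded, rested 6 h at 37 C/5% CO2, then exposed to compounds in DMSO by pin transfer for 18 h at 37 C. Luciferase activity was read as luminescence after One-Glo reagent and 30 min at room temperature.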

Results filed as inconclusive are left out. Activity calls are given as the source filed them. Unless noted, the call rests on the fitted dose curve; in most records, active means well fitted curve in the direction sought with a large enough effect in the repeat runs; inconclusive means weak or mixed curves; inactive means no such curve, though single readings can be large; an effect the other way counts as inactive or inconclusive.

`CC(C)NC[C@@H](O)c1ccc(O)c(O)c1`: the Potency result in assay [1], in assay [2], in assay [3], in assay [4], in assay [5] and in assay [6] was “inactive” in each case.

`COc1ccc(C(=O)NCc2cccnc2)cc1C(=O)NCc1cccnc1`: the Potency entry in assay [1], in assay [2], in assay [3], in assay [4], in assay [5] and in assay [6] was “inactive” each time.

As for `O=C(O)C1=CCNCC1`, the Potency entry in assay [1], in assay [2], in assay [3], in assay [4], in assay [5] and in assay [6] was “inactive” each time.

Regarding `N#CC(=C(\N)Sc1ccccc1N)/C(C#N)=C(/N)Sc1ccccc1N`, the Potency result in assay [1], in assay [3], in assay [5] and in assay [6] was “inactive” in each case. In addition, the Potency in assay [2] is 10.2 µM (active); in assay [4], 9.81 µM (active).

As for `CC(C)(Sc1ccc(CCN(CCCCC2CCCCC2)C(=O)NC2CCCCC2)cc1)C(=O)O`, the Potency entry in assay [1], in assay [2], in assay [3], in assay [4], in assay [5] and in assay [6] was “inactive” in each case.

With `CC(N)(Cc1ccc(O)cc1)C(=O)O` (stereo not drawn), the Potency entry in assay [1], in assay [2], in assay [3], in assay [4], in assay [5] and in assay [6] was “inactive” in each case.

Take `CC(N)(C(=O)O)c1ccc(C(=O)O)cc1` (stereo not drawn): the Potency entry in assay [1], in assay [2], in assay [3], in assay [4], in assay [5] and in assay [6] was “inactive” each time.

For the compound `Cc1ccc(O)c(N=Nc2ccccc2)n1`, the Potency result in assay [1], in assay [2], in assay [4] and in assay [6] was “inactive” each time. The results for the Potency in assay [3] and in assay [5] were 8.41 µM (active) and 5.52 µM (active), respectively.

`COCCOc1cc2nc[nH]c(=O)c2cc1OCCOC`: the Potency result in assay [1], in assay [2], in assay [3], in assay [4], in assay [5] and in assay [6] was “inactive” throughout.

With `CCCn1c(=O)[nH]c(=O)c2[nH]cnc21`, the Potency result in assay [1], in assay [2], in assay [3], in assay [4], in assay [5] and in assay [6] was “inactive” each time.

Regarding `Brc1ccc([C@H]2CN3CCSC3=N2)cc1`, the Potency entry in assay [1], in assay [2], in assay [3], in assay [4], in assay [5] and in assay [6] was “inactive” in each case.

For `OCC1NCC(O)C(O)C1O` (stereo not drawn), the Potency entry in assay [1], in assay [2], in assay [3], in assay [4], in assay [5] and in assay [6] was “inactive” in each case.

On to `O=c1[nH]c2cc(Cl)ccc2c(O)c1-c1ccc(Oc2ccccc2)cc1`, for which the Potency entry in assay [1], in assay [2], in assay [3], in assay [4], in assay [5] and in assay [6] was “inactive” throughout.

On to `O=c1onc2n1-c1cc(Br)ccc1OC2`, for which the Potency entry in assay [1], in assay [2], in assay [3], in assay [4], in assay [5] and in assay [6] was “inactive” in each case.

Consider `O=C(O)C1CCCN(CCC=C(c2ccccc2)c2ccccc2)C1` (stereo not drawn), for which the Potency result in assay [1], in assay [2], in assay [3], in assay [4], in assay [5] and in assay [6] was “inactive” throughout.

Consider `NC(=O)CC[C@H](N)C(=O)O`, for which the Potency result in assay [1], in assay [2], in assay [3], in assay [4], in assay [5] and in assay [6] was “inactive” throughout.

As to `S=C(Nc1ccccc1)Nc1nccs1`, the Potency entry in assay [1], in assay [2], in assay [3] and in assay [6] was “inactive” in each case. The Potency in assay [4] was 0.81 µM (active); in assay [5], 0.335 µM (active).

With `Cc1cc(Cn2cnc3c2C[C@@H](C(=O)O)N(C(=O)C(c2ccccc2)c2ccccc2)C3)ccc1N`, the Potency entry in assay [1], in assay [2], in assay [3], in assay [4], in assay [5] and in assay [6] was “inactive” throughout.
